Experimental data from PubChem BioAssay (Tox21).
Inconclusive results are not listed. A call without a number means that no potency is given here. The source made the active and inactive calls. Calls come from the whole dose curve; as a rule, active = well fitted inhibition curve with a large enough effect in the signal ratio in the repeat runs (not every such curve was filed as active); inconclusive = weak or mixed curves, or effect the other way; inactive = flat fitted curve, though single readings scatter; the % refers to the signal ratio.

Experiment: cAMP Responsive Elements (CRE) small molecule antagonists, cell-based qHTS assay (AID 1963591)
Conditions: CRE-bla HEK293T, beta-lactamase FRET ratio; series mostly up to 92.4 µM
Excerpt: U.S. Tox21 Program National Center for Advancing Translational Sciences [NCATS] Division of Preclinical Innovation [DPI] U.S. Environmental Protection Agency [EPA] National Institutes of Environmental Health Sciences [NIEHS] National Toxicology Program [NTP] U.S. Food and Drug Administration [FDA] Tox21 Assay Overview: CREB (cyclic-AMP Responsive Element Binding Protein) is a cellular transcription factor. It binds to certain DNA sequences called cAMP Responsive Elements (CRE) and regulates the transcription of the genes. […] This cell line can be used to find agonists/antagonists of the cyclic AMP signaling pathway. The activation of the report gene under culture conditions can be detected by fluorescence intensity. This cell line has been used to screen the Tox21 10K compound library to […].
Tox21 Assay Protocol Summary: CRE-bla Hek 293T cells were suspended in assay medium (DMEM containing 10% dialyzed FBS, 0.1 mM NEAA, 1 mM sodium pyruvate and 25 mM HEPES) and dispensed at 2,000 cells/4 uL /well into 1536-well black wall/clear bottom plates using a Multidrop Combi (ThermoFisher Scientific, Waltham, MA) dispenser. After the assay plates were incubated at 37 C/5% CO2 for 18 hrs, 23 nL of compounds dissolved in DMSO, positive controls or DMSO only was transferred to the assay plate by a pintool workstation (Kalypsys, San Diego, CA), followed by addition of 1 […] uL of 1.25uM NKH477 (0.25 uM as final concentration) in assay medium using a Flying Reagent Dispenser (Aurora Discovery, San Diego, CA). The plates were incubated at 37 C and 5% CO2 for 3 hrs. Then 1 uL of LiveBLAzer B/G FRET substrate (Invitrogen, Carlsbad, CA) was added to each well using Bioraptr Flying Reagent Dispenser (FRD, Aurora Discovery, San Diego, CA). The plates were incubated at room temperature for 2 h.
In the case of `CN(C)CCCNCCC#N`, the Potency is reported as “inactive”.
With `CC(=O)CC(=O)Nc1ccccc1` the Potency was “inactive”.
In the case of `COC(=O)Nc1nc2ccc(Sc3ccccc3)cc2[nH]1`, the Potency is reported as “inactive”.
For `Fc1ccccc1-c1ccccc1`, the Potency was “inactive”.
In the case of `CCCCCCCCO[C@@H]1O[C@H](CO)[C@@H](O)[C@H](O)[C@H]1O`, the Potency is reported as “inactive”.
In the case of `NC(=O)Cc1cccc2ccccc12`, the Potency is reported as “inactive”.
In the case of `CC(C)OCCO`, the Potency is reported as “inactive”.
For `CC1=CC(=O)NS(=O)(=O)O1`, the Potency was “inactive”.
In the case of `CCCCCC/C(C=O)=C\c1ccccc1`, the Potency is reported as “inactive”.
In the case of `CCCCN=C(N)N=C(N)N`, the Potency is reported as “inactive”.
In the case of `CCCC(=O)C(C)=O`, the Potency is reported as “inactive”.
For `C/C=C(\C)C(=O)OC/C=C(\C)CCC=C(C)C`, the Potency was “inactive”.
In the case of `COc1cc(C(=S)N2CCOCC2)cc(OC)c1OC`, the Potency is reported as “inactive”.
In the case of `COc1cccc(OC)c1C(=O)O`, the Potency is reported as “inactive”.
For `O=Cc1cccc([N+](=O)[O-])c1`, the Potency was “inactive”.
For `N#CCc1cccc(C(F)(F)F)c1`, the Potency was “inactive”.
With `CCOCCOCCOCC` the Potency was “inactive”.
For `CC(=O)[O][Al][O]C(C)=O`, the Potency was “inactive”.
In the case of `CCCCCCCCCC/C=C/C#N`, the Potency is reported as “inactive”.
In the case of `N[C@@H](Cc1c[nH]c2ccc(O)cc12)C(=O)O`, the Potency is reported as “inactive”.
In the case of `Cc1ccc(S(=O)(=O)O)c(C)c1`, the Potency is reported as “inactive”.
For `Cn1cnc2c(F)c(Nc3ccc(Br)cc3Cl)c(C(=O)NOCCO)cc21`, the Potency was “inactive”.
In the case of `N=C(N=C(N)N)N1CCOCC1`, the Potency is reported as “inactive”.
For `CCCC(=O)OCc1ccccc1`, the Potency was “inactive”.
For `CCCOCCC`, the Potency was “inactive”.
For `O=S1(=O)OC(c2ccc(O)cc2)(c2ccc(O)cc2)c2ccccc21`, the Potency was “inactive”.
For `c1ccc(CCc2ccccc2)cc1`, the Potency was “inactive”.
With `C=CC(C)(O)CC/C=C(\C)CCC=C(C)C` (stereo not given) the Potency was “inactive”.
In the case of `CCN1CCCC(OC(=O)C(c2ccccc2)c2ccccc2)C1` (stereo not given), the Potency is reported as “inactive”.
With `CCCCc1ncc(/C=C(\Cc2cccs2)C(=O)O)n1Cc1ccc(C(=O)O)cc1` the Potency was “inactive”.
For `Cc1ncc(CSSCc2cnc(C)c(O)c2CO)c(CO)c1O`, the Potency was “inactive”.
With `ON=C1CCCCC1` the Potency was “inactive”.
With `C[N+](C)(CCOc1ccccc1)Cc1cccs1` the Potency was “inactive”.
For `C[N+](C)(C)CC(O)CCl` (stereo not given), the Potency was “inactive”.
With `CC(=O)c1sc(C)nc1C` the Potency was “inactive”.
In the case of `Nc1ccc(O)cc1`, the Potency is reported as “inactive”.
For `CC(C)C(=O)OCCOc1ccccc1`, the Potency was “inactive”.
With `COc1ccc(C)cc1` the Potency was “inactive”.
With `CCCC(=O)OCC(COC(=O)CCC)OC(=O)CCC` the Potency was “inactive”.
With `CCCCCCC(C)(C)C(=O)O` the Potency was “inactive”.
